# Hits are enriched below; roughly 9.4% of the tested compounds scored in any of these assays.
# IMPase inh = cell-permeable inhibitors of inositol monophosphatase (IMPase) | 120,000 tested, under 10 active | CHO-M1 cells, IP1 accumulation, HTRF TR-FRET ratio | inhibition (IP1 accumulation), % at 46.1 µM | P97697; active = well fitted curve in the direction sought with a large enough effect in the signal ratio, not every such curve was filed as active; inconclusive = small, poorly fitted or top-dose-only effect, or a change in a side signal; inactive = no such curve, though single readings can be large or run the other way; the % refers to the signal ratio;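 note: cells stimulated with carbachol in lithium chloride buffer; plate controls were DMSO basal wells for no effect and reference inhibitor wells for full effect; higher means more IMPase inhibition seen as more IP1 and lower FRET ratio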
# Target sequence (P97697 whole entry, looked up): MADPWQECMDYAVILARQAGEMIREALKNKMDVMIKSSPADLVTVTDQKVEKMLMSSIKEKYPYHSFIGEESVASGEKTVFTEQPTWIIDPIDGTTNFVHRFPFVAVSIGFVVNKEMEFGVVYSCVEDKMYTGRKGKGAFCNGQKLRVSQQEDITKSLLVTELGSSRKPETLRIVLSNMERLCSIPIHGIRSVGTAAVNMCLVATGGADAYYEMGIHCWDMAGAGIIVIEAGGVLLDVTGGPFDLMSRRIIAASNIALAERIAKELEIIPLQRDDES
#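 Measured: the HTRF emission ratio (665/620 nm) plus the 620 nm donor channel, each fitted to the Hill equation to give AC50. Cells were CHO-M1 given compounds up to 46 uM and a 30 min carbachol stimulation at 37C.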
# HTT cytoprotect = protects HTT-Q103 PC12 cells, measured by ATP | Potency, µM (titrated, usually from 56.4 µM), without a hit: cytoprotection (ATP increase), actives largely listed as activators | AID 1471 | PC12 HTT-Q103 induced, cytoprotection, ATP luminescence, 40 h | actives 0.14% (n = 230,000); note: potency is the fitted concentration of half-maximal effect; % of control where 0% means no effect; nearly all actives have a fitted effect of over 45% in size
#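 ATP quantification (ATPlite) reports survival of PC12 cells in which tebufenozide, 100 nM final, switches on Htt exon 1 with 103 glutamines linked to GFP; compounds are titrated.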
# HPGD block = blocks human HPGD enzyme activity; P15428; purified HPGD, NADH fluorescence kinetic, PGE2 substrate; Potency, µM, for the others: at the top dose activity change, negative = inhibition, most hits filed as inhibitors; actives 4.3% (n = 150,000); active = well fitted inhibition curve with a large enough effect, not every such curve was filed as active; inconclusive = small, poorly fitted or top-dose-only effect, or another doubt; inactive = no such curve, though single readings can be large or run the other way; note: potency is the fitted concentration of half-maximal effect; % is set by controls: 0 for no effect and ±100 for the full control effect
#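 20 nM HPGD preincubated 15 min at room temperature with compound in 50 mM Tris-HCl pH 8, 0.01% Tween 20. Started with 1 mM NAD+ and 30 uM prostaglandin E2; NADH fluorescence (360/450 nm) read 5 times over 30-s intervals, last minus first.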
# IMPase Li inh = membrane-permeable IMPase blocker, potentiated with lithium; Potency, µM (doses to about 59.4 µM), for inactives: at the top dose activity, negative = IMPase inhibition, hits mostly inhibitors; actives 0.35% (n = 210,000); CHO-M1 cells, IP1 TR-FRET (IP-One), carbachol + lithium;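 note: IP1 builds up when IMPase is blocked and the TR-FRET signal falls; potency is the fitted concentration of half-maximal effect; plate controls were basal vehicle for no effect and high inhibitor control for full effect; nearly all actives have a fitted effect of over 50% in size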
#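 Test compounds were applied to CHO-M1 cells previously cultured for 16–30 h at 2000 per well. A small lithium amount accompanied them; after 30 min at 37C, IP1 was quantified by TR-FRET.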
# HttQ103 aggreg = mutant huntingtin aggregation inhibition | PC12 HttQ103-GFP aggregates, Acumen cytometry, 40 h | Potency, µM (highest dose often 46.1 µM), without a hit: top-dose activity change, negative = inhibition, hits mostly inhibitors | actives 1.1% (n = 220,000); note: potency is the fitted concentration of half-maximal effect; % is set by controls: 0 for no effect and ±100 for the full control effect; nearly all actives have a fitted effect of over 60% in size
#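 PC12 cells with ecdysone-inducible HTT exon1 Q103-GFP, induced by 100 nM tebufenozide, given compounds in a concentration series. GFP aggregates (1–25 um, 6 SD above background) counted in lysates by laser-scanning cytometry, 488 nm excitation.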
# ALDH1A1 block = inhibitors of human aldehyde dehydrogenase 1A1; P00352; AID 1030; Purified ALDH1A1, NADH fluorescence, propionaldehyde substrate; actives 7.3% (n = 220,000); Potency, µM (series often up to 75.3 µM), for the others: top-dose activity, negative = inhibition, usual class: inhibitors; active = well fitted inhibition curve with a large enough effect, not every such curve was filed as active; inconclusive = small, poorly fitted or top-dose-only effect, or another doubt; inactive = no such curve, though single readings can be large or run the other way;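 note: potency is the fitted concentration of half-maximal effect; plate controls were no enzyme wells and a reference inhibitor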
# Target sequence (P00352 whole entry, looked up): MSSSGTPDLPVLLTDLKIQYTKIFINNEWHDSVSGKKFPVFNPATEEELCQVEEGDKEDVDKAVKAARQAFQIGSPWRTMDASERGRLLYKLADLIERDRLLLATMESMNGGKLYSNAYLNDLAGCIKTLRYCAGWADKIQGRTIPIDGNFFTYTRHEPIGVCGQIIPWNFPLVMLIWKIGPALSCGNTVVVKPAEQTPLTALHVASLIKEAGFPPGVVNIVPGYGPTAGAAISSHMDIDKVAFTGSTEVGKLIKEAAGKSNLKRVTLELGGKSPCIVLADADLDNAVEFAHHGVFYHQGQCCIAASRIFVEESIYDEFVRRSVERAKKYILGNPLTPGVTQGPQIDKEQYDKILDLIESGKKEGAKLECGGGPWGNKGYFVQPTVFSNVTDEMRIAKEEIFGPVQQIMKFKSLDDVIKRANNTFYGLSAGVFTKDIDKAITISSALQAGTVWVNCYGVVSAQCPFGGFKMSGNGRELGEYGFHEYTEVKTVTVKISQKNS
# An asterisk follows results filed as active; ? = inconclusive; . = no result shown; [ ] = another dose, or the depositor's remark. Unless noted, calls come from the whole dose curve; as a rule, active = well fitted curve in the direction sought with a large enough effect; inconclusive = small, poorly fitted or top-dose-only effect, or another doubt; inactive = no such curve, though single readings can be large; an effect the other way counts as inactive or inconclusive.
SMILES,IMPase inh,HTT cytoprotect,HPGD block,IMPase Li inh,HttQ103 aggreg,ALDH1A1 block
Cn1c2ccccc2c2nn(-c3ccccc3)c(=O)cc21,1,0%,-16%,-3%[38.3 µM],-8%,13µM*
COc1ccccc1N1CCN(CCCC(=O)c2ccc(F)cc2)CC1,8,-7%,0%,23%[38.3 µM],-9%,25%
CCOC(=O)CSc1nc2ccc(N)cc2s1,-5,-2%,?,12%[38.3 µM],8%,20µM*
C=C[C@]1(C)C[C@H](OC(=O)CO)[C@]2(C)C3C(=O)CC[C@]3(CC[C@H]2C)[C@H](C)[C@H]1O (stereo partly drawn),.,5%[10 µM],-5%,-13%,.,-3%[13.5 µM]
CCC(=O)Nc1cccc(NC(=S)NC(=O)c2cccc(C)c2)c1,.,.,-9%,-4%,0%,25µM*
CCc1cccc2c(-c3ccccc3)c3c(nc12)OCC3,.,-60%,?,-11%,.,?
Nc1ncnc2c1ncn2[C@@H]1O[C@H](C(=O)NC2CC2)[C@@H](O)[C@H]1O,.,14%,.,0%,.,4%
Cc1ccc(/C=C/C(=O)N2CC(C)CC(C)C2)o1 (stereo not drawn),1,-7%,?,11%[38.3 µM],20%,10µM*
COC(=O)c1ccccc1C(=O)c1ccc(OCCN2CCCCC2)cc1,.,3%,.,.,5%,.
O=C(NCc1ccccc1)c1ccc2c(c1)C(=O)N(CC1CCCO1)C2=O (stereo not drawn),0,9%,-20%,-10%[38.3 µM],-6%,5µM*
C=C(C(=O)OCC)C(=O)c1ccccc1,.,.,-8%,8%,.,14µM*
O=C(Nc1nccs1)c1ccc(Br)o1,-4,-5%[10 µM],25µM*,6%,-3%,?
CCN1CCN(C(=S)NCC2CCCO2)CC1 (stereo not drawn),.,-27%,.,0%,0%,0.5µM*
Cc1nnc(SCc2nc3sc(C(=O)O)c(C)c3c(=O)[nH]2)s1,.,?,.,.,1%[9.22 µM],20µM*
Cc1[nH]n(C(N)=S)c(=O)c1C(c1ccccc1)C(C#N)C#N (stereo not drawn),0,-30%[10 µM],-9%,-1%[38.3 µM],26%,32µM*
O=C(CCN1CCN(CCO)CC1)Nc1ccc(C2CCCC2)cc1,.,-30%,.,5%,17%[9.22 µM],?
C=C(C)COc1ccc(-c2[nH]ncc2-c2ccccc2OC)c(O)c1,12,2%[0.074 µM],-23%,23%[38.3 µM],-20%,25µM*
Cc1cc(C(=O)COC(=O)C2=COCCO2)c(C)n1-c1ccc2c(c1)OCO2,14,-7%[10 µM],16µM*,5%[38.3 µM],0%,16µM*
Fc1ccc(/C=N/NC(=S)Nc2cccnc2)cc1,.,-46%,.,5%,11%,22µM*
COc1ccccc1Nc1nc2c(s1)CCC2,7,9%[10 µM],?,-6%[38.3 µM],?,18µM*
COS(C)(=O)=O,.,11%,-11%,3%,.,13%
CCCC(=O)Nc1ccc(NC(=O)c2ccco2)cn1,2,-28%[10 µM],.,.,1%,2%
Cc1ccccc1OCC(=O)Nc1ccccc1-c1ccccc1,2,-41%,-15%,-13%[38.3 µM],23%,8.9µM*
COc1ccc(NS(=O)(=O)c2ccc(S(=O)(=O)N3CCOCC3)cc2)cc1,.,-30%,.,11%,-12%,1.4µM*
COC(=O)c1n[nH]n(-c2cc(Cl)cc(Cl)c2)c1=O,.,9%[10 µM],.,.,-8%[9.22 µM],10µM*
SMILES,IMPase inh,HTT cytoprotect,HPGD block,IMPase Li inh,HttQ103 aggreg,ALDH1A1 block
CCc1nnc(NC(=S)Nc2ccccc2)s1,.,-19%,.,-6%,9%,?
O=C(/C(=C\c1ccccc1)c1nc2ccccc2[nH]1)c1ccc(Cl)cc1,-11,-54%[10 µM],-8%,12%,?,12%
CCCCC(=O)N1CCCC(C(=O)OCC)C1 (stereo not drawn),-8,3%,-7%,3%[38.3 µM],5%,10%
CN(C)c1ncc2nc(-c3cc(F)cc(F)c3)c(=O)n(C3CC3)c2n1,.,-16%,.,-1%,.,?
CCOC(=O)CCCCC(=O)c1[nH]c(=O)[nH]c1CSc1nnc2c3cc(Br)ccc3n(C)c2n1,.,18%[10 µM],.,11%,10%,0.63µM*
CC(C)=NOCc1ccc(-c2cc(-c3ccccc3)no2)cc1,.,-13%[10 µM],.,.,.,1%[13.5 µM]
Cc1ccc(S/C=C\C(=O)c2ccccc2)cc1,2,-77%,-21%,2%[38.3 µM],-17%,20µM*
COc1cc(/C=N/NC(=O)CC2(C)OCCCO2)ccc1OCc1ccccc1,.,-4%[10 µM],?,8%,-11%,11µM*
O=C(CN1CCOCC1)n1c2ccccc2c2ccccc21,-5,-8%[10 µM],-2%,-14%[38.3 µM],2.8µM*,5%
CC(C)CCC[C@@H](C)[C@@H]1CC[C@@H]2[C@H]3CC[C@H]4C[C@@H](N)CC[C@@]4(C)[C@@H]3CC[C@]21C,.,-14%[10 µM],-3%,-13%,.,14%[13.5 µM]
Cc1ccc(OCC(=O)N(Cc2ccc(N(C)C)cc2)C2CCS(=O)(=O)C2)cc1 (stereo not drawn),-9,-2%[0.074 µM],-11%,8%[38.3 µM],14%,18µM*
Cc1nnc(-c2ccccc2)c(=O)n1/N=C/c1c(O)ccc2ccccc12,1,-51%,-18%,0%[38.3 µM],3.2µM*,4%
Cc1cccc(NS(=O)(=O)c2cc(C(=O)O)ccc2Cl)c1,.,.,-8%,.,.,-3%
CC1CCN(C(=O)c2ccc(C(=O)N3CCC(C)CC3)cc2)CC1,.,-14%[10 µM],.,.,.,.
CCOc1ccc(-n2c(N)c(C(=O)NCc3ccco3)sc2=S)cc1,11,-10%,32µM*,10%[38.3 µM],5%,22µM*
Cn1ccnc1SCC(=O)Nc1ccc2nc(SCC(=O)NC3CC3)sc2c1,5,-6%,14µM*,23%[38.3 µM],15%,3.5µM*
CCOC(=O)c1c(NC(=O)C[n+]2ccc(Cc3ccccc3)cc2)sc(C)c1C,.,-38%,.,12%,-31%,0.71µM*
C=C1C(=O)C=C2CN(C(=O)c3ccccc3)[C@@](Cc3ccc(F)cc3)(C(=O)OC)[C@@H]12,.,-111%,16µM*,26%,5µM*,-1%
COc1cccc(C(=O)Nc2cc(C)ccc2NC(=O)COc2ccccc2)c1,1,-18%,.,.,12%,14µM*
CCOCCCNC(=O)/C(C#N)=C/c1ccc([N+](=O)[O-])o1,.,-17%[10 µM],.,24%,-34%[9.22 µM],4µM*
Cc1nc(N2CCN(Cc3ccccc3)CC2)nc2c1C(=O)CC(c1ccco1)C2 (stereo not drawn),20,3%,-18%,25%[38.3 µM],?,22µM*
FC(F)(F)c1ccccc1-c1ccc2ncnc(NCc3cccnc3)c2c1,.,-85%,.,4%,.,32%
COc1ccc(C(=O)NC(=S)Nc2ccc3c4c(cccc24)CC3)cc1OC,.,7%[10 µM],-15%,3%,23%,13µM*
COc1c(Cl)cc(C(=O)Nc2ccccc2C(=O)O)cc1Cl,8,-28%,14µM*,-3%[38.3 µM],?,13µM*
